PubChem BioAssay (Tox21)
Inconclusive results are not listed. A call without a number means that no potency is given here. Active and inactive are the calls of the source. Calls come from the whole dose curve; as a rule, active = well fitted cell-killing curve with a large enough effect in the repeat runs; inconclusive = weak or mixed curves, or effect the other way; inactive = flat fitted curve, though single readings scatter.

Test: cAMP Responsive Elements (CRE) small molecule antagonists, cell-based qHTS assay: qHTS cell viability counter screen (AID 2060913); note: nearly all actives have a fitted effect of over 40% in size
Conditions: CRE-bla HEK293T viability, CellTiter-Glo luminescence, 5 h; series mostly up to 92.4 µM
In short: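 CRE-bla HEK293T cells (2,000/well, 18 h) given compound plus NKH477 0.25 uM final for 3 h at 37C; viability counter-screen by CellTiter-Glo luminescence in same wells after 30 min.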
With `Nc1cc([N+](=O)[O-])ccc1O` the Potency was “inactive”.
For `C[C@H]1NCc2cc(-c3ccc4c(=O)c(C(=O)O)cn(C5CC5)c4c3OC(F)F)ccc21`, the viability change, negative = cytotoxic was 4.45% [at 18.9 µM] (inactive).
With `c1cc(OCC2CO2)cc(OCC2CO2)c1` (stereo not given) the Potency was “inactive”.
With `CCCC[O][Al]([O]CCCC)[O]CCCC` the Potency was “inactive”.
With `CC(C)COC(=O)COc1ccc(Cl)cc1Cl` the Potency was “inactive”.
With `CCN(CC)CCNc1ccc(CNC=O)c2sc3ccc(OC)cc3c(=O)c12` the Potency was “inactive”.
For `CCOc1ccc(Cc2nccc3cc(OCC)c(OCC)cc23)cc1OCC`, the Potency was “inactive”.
For `O=C1N=C(O)CN1/N=C/c1ccc(-c2ccc([N+](=O)[O-])cc2)o1`, the Potency was “inactive”.
For `Oc1ccc2c(c1)CCC2`, the Potency was “inactive”.
With `CC(=O)c1cc(C)oc1C` the Potency was “inactive”.
In the case of `CCCCCCCCC(=O)O`, the Potency is reported as “inactive”.
With `O=C(COc1ccc(Cl)cc1)N1CCN(Cc2ccc3c(c2)OCO3)CC1` the Potency was “inactive”.
With `O=c1cc(CO)occ1O` the Potency was “inactive”.
With `CCCCCCCC/C=C\CCCCCCCC(=O)N(C)CC(=O)O` the Potency was “inactive”.
For `CCCCNc1c(C(=O)OCC)c(C)nc2c1cnn2CC`, the Potency was “inactive”.
With `C(=C/c1ccccc1)/c1ccccc1` the Potency was “inactive”.
In the case of `NCc1ccccc1Sc1ccccc1CO`, the Potency is reported as “inactive”.
For `CCCCOc1ccc(C(=O)CCN2CCCCC2)cc1`, the Potency was “inactive”.
In the case of `CCc1cc(Cl)c(OC)c(C(=O)NC[C@@H]2CCCN2CC)c1O`, the Potency is reported as “inactive”.
In the case of `O=C1CCCCC1C1CCCCC1` (stereo not given), the Potency is reported as “inactive”.
With `O=[N+]([O-])c1ccc(NCCO)c(OCCO)c1` the Potency was “inactive”.
With `COc1ccc([C@@H]2CC(=O)c3c(O)cc(O[C@@H]4O[C@H](CO[C@@H]5O[C@@H](C)[C@H](O)[C@@H](O)[C@H]5O)[C@@H](O)[C@H](O)[C@H]4O)cc3O2)cc1OC` the Potency was “inactive”.
For `Cc1cc(C)c(C)c(O)c1`, the Potency was “inactive”.
With `CO[Si](C)(OC)OC` the Potency was “inactive”.
In the case of `CCCCNCCCC`, the Potency is reported as “inactive”.
With `Oc1ccc(Cc2ccccc2O)cc1` the Potency was “inactive”.
With `OC/C=C/CO` the Potency was “inactive”.
With `Cc1cccc(C(=O)O)c1[N+](=O)[O-]` the Potency was “inactive”.
In the case of `Cc1ccc(-n2nc(C(C)(C)C)cc2NC(=O)Nc2ccc(OCCN3CCOCC3)c3ccccc23)cc1`, the Potency is reported as “inactive”.
With `CC/C=C\CCOC(=O)CCCCC` the Potency was “inactive”.
With `C[N+](C)(C)CCOC(=O)CCC(=O)OCC[N+](C)(C)C` the Potency was “inactive”.
With `NC(=O)c1cccc([N+](=O)[O-])c1` the Potency was “inactive”.
With `CC1CCC(=O)C1=O` (stereo not given) the Potency was “inactive”.
With `OCCCCl` the Potency was “inactive”.
With `COC(=O)CCCC(=O)O` the Potency was “inactive”.
In the case of `O=C(O)CCC(=O)C(=O)O`, the Potency is reported as “inactive”.
For `O=c1[nH]c(=O)n([C@H]2C[C@H](O)[C@@H](CO)O2)cc1Br`, the Potency was “inactive”.
For `COC(C)(C)CCCC(C)CC=O` (stereo not given), the Potency was “inactive”.
With `O=C(O)c1cccc(C(=O)O)c1` the Potency was “inactive”.
In the case of `OC[C@H]1O[C@@H](O[C@@H]2[C@@H](CO)O[C@](O)(CO)[C@H]2O)[C@H](O)[C@@H](O)[C@H]1O`, the Potency is reported as “inactive”.

Test: cAMP Responsive Elements (CRE) small molecule agonists, cell-based qHTS assay: qHTS cell viability counter screen (AID 2060914); note: nearly all actives have a fitted effect of over 50% in size
Conditions: CRE-bla HEK293T viability, CellTiter-Glo luminescence, 5 h; series mostly up to 92.4 µM
In short: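 Cytotoxicity was measured as ATP luminescence (CellTiter-Glo, 30 min at room temperature) in the same wells as the CRE-bla FRET read-out. HEK293T CRE-bla cells had 3 h compound exposure at 37C/5% CO2.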
In the case of `Nc1cc([N+](=O)[O-])ccc1O`, the Potency is reported as “inactive”.
With `C[C@H]1NCc2cc(-c3ccc4c(=O)c(C(=O)O)cn(C5CC5)c4c3OC(F)F)ccc21` the activity change, negative = cytotoxicity was -2.79% [at 18.9 µM] (inactive).
For `c1cc(OCC2CO2)cc(OCC2CO2)c1` (stereo not given), the Potency was “inactive”.
For `CCCC[O][Al]([O]CCCC)[O]CCCC`, the Potency was “inactive”.
With `CC(C)COC(=O)COc1ccc(Cl)cc1Cl` the Potency was “inactive”.
With `CCN(CC)CCNc1ccc(CNC=O)c2sc3ccc(OC)cc3c(=O)c12` the Potency was “inactive”.
In the case of `CCOc1ccc(Cc2nccc3cc(OCC)c(OCC)cc23)cc1OCC`, the Potency is reported as “inactive”.
With `O=C1N=C(O)CN1/N=C/c1ccc(-c2ccc([N+](=O)[O-])cc2)o1` the Potency was “inactive”.
With `Oc1ccc2c(c1)CCC2` the Potency was “inactive”.
In the case of `CC(=O)c1cc(C)oc1C`, the Potency is reported as “inactive”.
For `CCCCCCCCC(=O)O`, the Potency was “inactive”.
For `O=C(COc1ccc(Cl)cc1)N1CCN(Cc2ccc3c(c2)OCO3)CC1`, the Potency was “inactive”.
In the case of `O=c1cc(CO)occ1O`, the Potency is reported as “inactive”.
With `CCCCCCCC/C=C\CCCCCCCC(=O)N(C)CC(=O)O` the Potency was “inactive”.
In the case of `CCCCNc1c(C(=O)OCC)c(C)nc2c1cnn2CC`, the Potency is reported as “inactive”.
For `C(=C/c1ccccc1)/c1ccccc1`, the Potency was “inactive”.
For `NCc1ccccc1Sc1ccccc1CO`, the Potency was “inactive”.
With `CCCCOc1ccc(C(=O)CCN2CCCCC2)cc1` the Potency was “inactive”.
For `CCc1cc(Cl)c(OC)c(C(=O)NC[C@@H]2CCCN2CC)c1O`, the Potency was “inactive”.
With `O=C1CCCCC1C1CCCCC1` (stereo not given) the Potency was “inactive”.
In the case of `O=[N+]([O-])c1ccc(NCCO)c(OCCO)c1`, the Potency is reported as “inactive”.
For `COc1ccc([C@@H]2CC(=O)c3c(O)cc(O[C@@H]4O[C@H](CO[C@@H]5O[C@@H](C)[C@H](O)[C@@H](O)[C@H]5O)[C@@H](O)[C@H](O)[C@H]4O)cc3O2)cc1OC`, the Potency was “inactive”.
With `Cc1cc(C)c(C)c(O)c1` the Potency was “inactive”.
With `CO[Si](C)(OC)OC` the Potency was “inactive”.
In the case of `CCCCNCCCC`, the Potency is reported as “inactive”.
For `Oc1ccc(Cc2ccccc2O)cc1`, the Potency was “inactive”.
For `OC/C=C/CO`, the Potency was “inactive”.
For `Cc1cccc(C(=O)O)c1[N+](=O)[O-]`, the Potency was “inactive”.
In the case of `Cc1ccc(-n2nc(C(C)(C)C)cc2NC(=O)Nc2ccc(OCCN3CCOCC3)c3ccccc23)cc1`, the Potency is reported as “inactive”.
In the case of `CC/C=C\CCOC(=O)CCCCC`, the Potency is reported as “inactive”.
With `C[N+](C)(C)CCOC(=O)CCC(=O)OCC[N+](C)(C)C` the Potency was “inactive”.
In the case of `NC(=O)c1cccc([N+](=O)[O-])c1`, the Potency is reported as “inactive”.
For `CC1CCC(=O)C1=O` (stereo not given), the Potency was “inactive”.
With `OCCCCl` the Potency was “inactive”.
With `COC(=O)CCCC(=O)O` the Potency was “inactive”.
For `O=C(O)CCC(=O)C(=O)O`, the Potency was “inactive”.
For `O=c1[nH]c(=O)n([C@H]2C[C@H](O)[C@@H](CO)O2)cc1Br`, the Potency was “inactive”.
In the case of `COC(C)(C)CCCC(C)CC=O` (stereo not given), the Potency is reported as “inactive”.
For `O=C(O)c1cccc(C(=O)O)c1`, the Potency was “inactive”.
For `OC[C@H]1O[C@@H](O[C@@H]2[C@@H](CO)O[C@](O)(CO)[C@H]2O)[C@H](O)[C@@H](O)[C@H]1O`, the Potency was “inactive”.
